The list is a sample of the results.
aSyn UTR act: Activators via SNCA 5'UTR binding, MLPCN. alpha-synuclein 5'UTR reporter, activators screen. activity score, % (tested at 7.5 µM), hits read low. 300,000 tested, 7.1% active. AID 1814, 2009; in the data active means activity score below about -60%
The depositor's hits bear a star.

SMILES | aSyn UTR act
CCOC(=O)c1c(C)[nH]c(C(=O)N/N=C/c2cccc(OC)c2)c1C | -104.3*
CC(C)CNC(=O)c1cc(-c2ccc3c(c2)OCO3)on1 | -100.2*
COc1ccc(-c2nn(-c3ccccc3)cc2N)cc1 | -167.3*
O=C(Nc1nccs1)c1cncc(Br)c1 | -145.4*
CCOC(=O)N/N=C/C=C/c1ccccc1 | -104.6*
O=C(Nc1ccccc1)c1csc(-c2ccccc2)n1 | -170.2*
CSc1ncccc1C(=O)OCc1ccccc1 | -66.3*
COc1ccc(Nc2nc3ccccc3s2)cc1 | -159.5*
O=C(COc1ccc(/C=N/NC(=O)c2cc3ccccc3o2)cc1Cl)Nc1ccccc1 | 100.8
CCNC(=S)Nc1ccc2c(c1)oc1ccccc12 | -164.6*
Cc1ccsc1/C=N/Nc1ccc(C(=O)O)cc1 | 63.7
CCOC(=O)C1CCCN(C(=O)CSCc2ccccc2)C1 (stereo not given) | -111.9*
O=C(CN1CC(=O)Oc2ccccc21)OCC(=O)c1cccc(Br)c1 | -65.6*
COc1ccc(-c2nsc(SCC(=O)Nc3ccc4c(c3)OCO4)n2)cc1 | -109.0*
Cn1c(=O)oc2cc(S(=O)(=O)CCC(=O)Nc3ccccc3)ccc21 | -64.0*
CCN(CCn1cccn1)C(=O)c1cc(COc2ccccc2SC)on1 | -89.7*
O=C(/C=C/c1cccs1)Nc1ccc([N+](=O)[O-])cc1 | -146.6*
COc1ccc(NCc2nc3ccccc3n2C)cc1 | -129.5*
C=CC(C)N1C(=O)S/C(=C\c2ccc(N3CCOCC3)cc2C)C1=O (stereo not given) | -119.6*
COc1ccc(/C=N/NC(=O)c2cccnc2)cc1COc1ccc([N+](=O)[O-])c(C)c1 | 97.9
Nc1c(C(=O)N2CCCCC2)sc2nc3c(cc12)CCCC3 | -151.0*
O=C(Nc1ccccc1)Nc1ccc(Oc2cccnc2)nc1 | -105.5*
COC1=C(Nc2ccc(OC)cc2)C(=O)c2ccccc2C1=O | -161.5*
CCCOc1ccc(C(=O)NNC(=S)NC(C)=O)cc1 | 67.7
Clc1ccc(Nc2nc(C3CC3)cs2)cc1 | -189.6*
SMILES | aSyn UTR act
CCc1ccc(N2NC(=O)/C(=C/C=C/c3ccco3)C2=O)cc1 | -77.9*
Cc1ccsc1/C=N/NC(=O)c1cc(-c2ccncc2)nc2ccccc12 | 67.4
CCCc1ccc(Oc2cc(Cl)nc(N)n2)cc1 | -149.3*
C(=C\c1nccc2c1[nH]c1ccccc12)/c1ccccc1 | -84.4*
Cc1cc(C(=O)NC2CCCc3c2cnn3-c2cccc(C)c2C)no1 (stereo not given) | -117.7*
C/C(=N\NC(=O)c1ccc(NS(=O)(=O)c2cccs2)cc1)c1ccccn1 | 71.5
Cc1ccc(N=Cc2sc(O)c3ccccc23)c(C)c1 | -189.7*
COc1cccc(Oc2ccc(C(F)(F)F)cc2N)c1 | -104.2*
CCOC(=O)c1cnn(-c2cc(C)c3ccccc3n2)c1N | -65.4*
Oc1ccc(/C=N/Nc2nccnc2Cl)cc1 | -123.9*
Nc1ccccc1C(=O)NNC(=O)C(=O)/C=C(\O)c1ccccc1 | -138.9*
COc1cccc(-c2nc(-c3ccc(C(=O)O)cc3)no2)c1 | -96.0*
CC(C)(C)c1cc[n+](/C(C(=S)Nc2ccccc2F)=C(/[O-])c2ccc3c(c2)OCCO3)cc1 | -73.6*
COc1ccc(NC(=O)C/C(C)=N/NC(=O)c2ccccn2)c(OC)c1 | -107.4*
O=c1c2c(nc3c(-c4ccc(Cl)cc4)c[nH]n13)CCCC2 | 66.0
CC(Sc1ccccn1)C(=O)Nc1ccccc1 (stereo not given) | -208.3*
CCN(CC)c1ccc2cc(C(N)=O)c(=O)oc2c1 | -97.6*
COc1ccc2c(c1)oc(=O)c1cc(OC)ccc12 | -181.9*
COC(=O)C(Cc1ccc(O)cc1)N1Cc2ccccc2C1=O (stereo not given) | -144.4*
Cc1ccc(-n2nnc3ccccc3c2=O)cc1C | -149.7*
COc1ccc2cc(C(=O)N(C)Cc3ccccc3)[nH]c2c1 | -86.3*
O=C(/C=C/c1ccco1)NC(=S)Nc1ccc(N2CCCC2)cc1 | -70.3*
OC(COc1ccc(OCc2ccccc2)cc1)CN1CCCCC1 (stereo not given) | -73.1*
COc1cccc(-c2ccc3c(N)c(C(=O)NC4CC4)sc3n2)c1 | -76.4*
COc1ccc(-c2ccc3c(N)c(C(=O)c4cccc(OC)c4)sc3n2)cc1 | -71.2*
SMILES | aSyn UTR act
CCOc1ccc(N/C=C/C(=O)c2ccc(C)cc2)c([N+](=O)[O-])c1 | -197.7*
COc1cc([N+](=O)[O-])ccc1NC(=O)Nc1ccc2c(c1)OCCO2 | -72.4*
CC1CCc2c(sc(NC(=O)COC(=O)C3CCCO3)c2C#N)C1 (stereo not given) | -68.4*
Cc1ccc(-c2nc3ccccc3n2C)o1 | -154.6*
O=C(Nc1ccc(F)c(F)c1)c1ccc2c(c1)OCO2 | -156.5*
C/C(=N\Nc1ccc(C(=O)O)cc1)c1ccc(S(=O)(=O)NCc2ccco2)cc1 | -75.2*
COc1ccc2[nH]c3c(NCCC4=CCCCC4)ncnc3c2c1 | -194.8*
CCOC(=O)C(CC)(CC)C(=O)/C=C/c1ccc(Br)cc1 | -92.5*
COc1ccc(-c2nnc(SCC(=O)Nc3cc(F)ccc3C)o2)cc1 | -160.9*
Cc1ccc(C=Nc2ccccc2C(N)=O)cc1 | -109.2*
c1ccc(-c2cnnc(N3CCOCC3)n2)cc1 | -109.6*
COc1ccc2sc3ccccc3c(=O)c2c1 | -169.7*
Cc1csc(NC(=O)c2nc3nccc(C)n3n2)n1 | -147.2*
O=C(Nc1ccc(N2CCOCC2)cc1)NC1CCCCC1 | -78.1*
COc1cccc(NC(=O)c2cc(=O)c3ccccc3o2)c1 | -72.2*
COc1cccc(-c2nnc(Nc3nc4c(F)cccc4s3)o2)c1 | -145.4*
O=c1c2cc(Br)ccc2[nH]c(=S)n1Cc1ccccn1 | -70.0*
CC(CNC(=O)c1ccc(OC2CCN(Cc3ccccn3)CC2)cc1)c1ccccc1 (stereo not given) | -97.0*
CCCNc1nc(Cl)nc(Nc2ccc(Cl)cc2)n1 | -62.8*
Cc1ccc(Nc2nc3nonc3[nH]c2=O)cc1Cl | -72.1*
CC1=CCC(/C=N\Nc2nnc3c(n2)[nH]c2ccccc23)CC1 (stereo not given) | -64.9*
CCCCOc1ccccc1C1CC(=O)NC2=C1C(=O)CCC2 (stereo not given) | 93.8
CCCC(=O)Nc1ccc2c(c1)Cc1ccccc1-2 | -138.1*
COc1ccc(-n2nc([N+](=O)[O-])c(=NCCC3=CCCCC3)n2O)cc1 | -81.8*
COC(=O)c1c(C)[nH]c(C(=O)/C=C/c2ccccc2F)c1C | -244.6*
SMILES | aSyn UTR act
CCCc1ccc(-c2ccc(F)c(N)c2)nc1 | 98.8
Cc1cc(N2CCCC2)nc(SCC(=O)c2ccccc2)n1 | -88.5*
CC(Cc1ccccc1)C(=O)NCc1nc2ccccc2s1 (stereo not given) | -75.3*
Clc1ccc(-c2cnc3ccccc3n2)cc1 | -208.0*
O=C(NC1CCCCC1)C(=S)NC1CCCCC1 | -106.3*
COc1ccc(-n2nnnc2-c2cccc(OC)c2)cc1 | 64.3
O=C1c2ccc3c4c(ccc(c24)C(=O)N1c1cccc(O)c1)C(=O)N(c1cccc(O)c1)C3=O | 68.1
Cc1cc(C)n(CC(O)COc2ccc3ccccc3c2)n1 (stereo not given) | -113.9*
Cc1nn2c(-c3ccccc3)ccnc2c1-c1ccccc1 | -139.5*
C/C(=N/NC(=O)c1ccccn1)c1ccncc1 | -115.7*
CCOC(=O)c1sc(NC(=S)NC(=O)CC(C)C)cc1C | -101.6*
C(=N\Nc1nc2ccccc2[nH]1)/c1cccc2nccnc12 | 67.3
O=C(Nc1cccc2nsnc12)c1ccc(-c2ccc(Br)cc2)o1 | -157.2*
COc1ccc(NC(=O)c2cc3ccccc3o2)cc1 | -152.1*
Cc1ccc(NC(=O)c2scc3c2CCCC3)cc1 | -90.1*
O=[N+]([O-])c1ccc(/C=C/c2ccc3cccc([N+](=O)[O-])c3n2)cc1 | -92.2*
Cc1[nH]n(-c2ccc([N+](=O)[O-])cc2)c(=O)c1C=NCC1CCCO1 (stereo not given) | -88.0*

Source: PubChem
